Source: the supplement of paper PMC5641865, “A screen for kinase inhibitors identifies antimicrobial imidazopyridine aminofurazans as specific inhibitors of the Listeria monocytogenes PASTA kinase PrkA” (The Journal of Biological Chemistry, 2017)
± gives the standard deviation of the averaged measurements.

test system: Listeria monocytogenes 10403S; test: growth inhibition relative to ceftriaxone-alone control; higher = stronger potentiation of ceftriaxone growth inhibition; conditions: 10 µM; ceftriaxone 1 ug/ml; 12 h
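Note: End-point A600 read in BHI broth at 37 °C with 2% DMSO, inhibition computed as (1 − OD with compound plus ceftriaxone ÷ OD with ceftriaxone only) × 100.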

Compound | growth inhibition [%]
Cc1ccc(-n2nc(C(C)(C)C)cc2NC(=O)Nc2ccc(OCCN3CCOCC3)c3ccccc23)cc1 [BIRB 796 (Doramapimod)] | 10.5 ± 14
COc1ccc2ncnc(Nc3ccc(OCc4ccccc4)cc3)c2c1 | 1.99 ± 13
Cc1nn(C)c2cc(N(C)c3ccnc(Nc4cccc(S(N)(=O)=O)c4)n3)ccc12 | 10.1 ± 1.2
Cc1cc(-c2ccccn2)cc(C)c1/C=C/c1cncc(-c2nn[nH]n2)c1 | -7.47 ± 9.6
O=C(Nc1cc(C(F)(F)F)cc(C(F)(F)F)c1)c1cc(Cl)ccc1O | 97.6 ± 0.39
Cc1cnc(NC(=O)Nc2cc(Br)c(C)cc2OC[C@@H]2CNCCO2)cn1 | 61.8 ± 50
Cn1c(=O)c(F)c(Nc2ccc(I)cc2F)c2c(=O)n(C[C@@H](O)CO)cnc21 | 23 ± 13
Cc1csc(-c2nnc(Nc3ccc(Oc4ncccc4-c4ccnc(N)n4)cc3)c3ccccc23)c1 | 64 ± 34
O=C(Nc1n[nH]c2nc(-c3ccc(O)cc3)c(Br)cc12)C1CC1 | -9.15 ± 4.2
CCC(=O)N1CCN(c2ccc(-n3c(=O)ccc4cnc5ccc(-c6cnc7ccccc7c6)cc5c43)cc2C(F)(F)F)CC1 [Torin 1] | -4.1 ± 10
COc1cc(Nc2ncc3c(C)nc(-c4cccc(C(F)(F)F)c4)n3n2)cc(OC)c1OC | -2.03 ± 8.5
Nc1nc(-c2ccc3c(c2)C(=Cc2cc(Br)c(O)c(Br)c2)C(=O)N3)cs1 | 3.8 ± 2.8
CS(=O)(=O)Nc1ccc(-c2ccc3c(NC(=O)C4CC4)n[nH]c3c2)cc1 | 38.6 ± 43
N#Cc1ccc(Oc2nccc(-c3c(-c4ccc(F)cc4)ncn3C3CCNCC3)n2)cc1 | -15.2 ± 18
COc1ccc2ncn(-c3cc(O[C@H](C)c4ccccc4C(F)(F)F)c(C(N)=O)s3)c2c1 | 0.811 ± 11
N#Cc1c(NC(=O)CN2CCOCC2)sc2c1CCCC2 | 9.96 ± 12
COC(=O)c1ccc2c(C(=Nc3ccc(N(C)C(=O)CN4CCN(C)CC4)cc3)c3ccccc3)c(O)[nH]c2c1 [BIBF1120 (Vargatef)] | 21.6 ± 14
Nc1nccc(-c2c(-c3ccc(F)cc3)ncn2C2CCNCC2)n1 | 2.49 ± 6.8
CCc1nn2ncccc2c1-c1ccnc(NC2CC2)n1 | -4.93 ± 3

Compound | growth inhibition [%]
CNC(=O)c1cccc(-c2ccc3c(N4CCOC[C@@H]4C)nc(N4CCOC[C@@H]4C)nc3n2)c1 | 1.51 ± 0.18
O=C(O[C@H]1CN[C@H](C#Cc2cc3ncnc(Nc4ccc(OCc5cccc(F)c5)c(Cl)c4)c3s2)C1)N1CCOCC1 | 14.3 ± 11
[O-][S+]1CCN(Cc2ccc(-c3ccc4ncnc(Nc5ccc(OCc6ccccc6)c(Cl)c5)c4c3)o2)CC1 | 2.22 ± 6.4
O=C1NC(=O)C(c2ccccc2[N+](=O)[O-])=C1Nc1ccc(O)c(Cl)c1 | 52.5 ± 49
CNC(=O)c1cc(Oc2ccc(NC(=O)Nc3ccc(Cl)c(C(F)(F)F)c3)c(F)c2)ccn1 [Regorafenib (BAY 73-4506)] | 85.5 ± 3.7
COc1cc(C)c(NC(=O)CN(C)C)cc1Nc1nc(Nc2cccc(F)c2C(N)=O)c2cc[nH]c2n1 | -5.99 ± 8.5
CN1CCC(n2cnc(-c3ccc(F)cc3)c2-c2ccnc(NCCO)n2)CC1 | -2.88 ± 2.5
O=C(NC[C@H](O)CO)c1ccncc1Nc1ccc(I)cc1F | 1.43 ± 12
O=C1NC(=O)/C(=C/c2ccc(-c3ccc(F)cc3O)o2)S1 | 70.7 ± 9.8
COc1ccc2ncn(-c3cc(O[C@H](C)c4ccccc4Cl)c(C(N)=O)s3)c2c1 | 1.82 ± 0.29
CCn1c(N)c(C(=O)NC)c(=O)c2ccc(C#CC(C)(O)COC)nc21 (stereo not drawn) | 2.07 ± 6.6
Cc1ccc(NC(=O)c2cccc(N(C)C)c2)cc1NC(=O)c1ccc(O)cc1 | 29.5 ± 12
CN(C)c1cc2c(Nc3ccc4nc(Cc5ccccc5)[nH]c4c3)ncnc2cn1 | -14.1 ± 8.1
NC(=O)c1sc(-n2cnc3ccccc32)cc1OCc1ccccc1Br | -4.4 ± 0.65
Cc1cc(O)cc(C)c1/C=C/c1cncc(C(N)=O)c1 | -0.223 ± 2.4
COc1ccc(-c2nn3ncccc3c2-c2ccnc(Nc3ccc4c(c3)OCCO4)n2)cc1 | -7.96 ± 4.1
C[C@@H](Oc1cc(-c2cnn(C3CCNCC3)c2)cnc1N)c1c(Cl)ccc(F)c1Cl | 94.9 ± 5.1
Cc1ccc(C(=O)Nc2ccc(CN3CCN(C)CC3)c(C(F)(F)F)c2)cc1C#Cc1cnc2cccnn12 | 94.4 ± 3.5
CNC(=O)c1cncc(/C=C/c2ccccc2Cl)c1 | -3.04 ± 0.74
